# About 10,000 (3%) of roughly 330,000 compounds were called active. The list comes from a sample in which actives are over-represented; it also holds similar structures and randomly drawn compounds. Unmarked numbers belong to inactive results.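 The calls were made as follows: active = inhibition of at least 50% at 8 µM in the primary screen; inactive = the rest.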
# Biological target: Protein Mdm4 (Homo sapiens) + E3 ubiquitin-protein ligase Mdm2 (Homo sapiens) (UniProt O15151+Q00987)
# Experiment: disruptors of Mdm2/MdmX RING complex – cell-based, luminescence, split luciferase, SaOS-2, uHTS, primary screen (AID 485346)
# Details: SaOS-2 split-luciferase Mdm2/MdmX complementation, at 8 µM, stronger effect = higher value
# Sequence of Protein Mdm4 (Homo sapiens) + E3 ubiquitin-protein ligase Mdm2 (Homo sapiens) (O15151 whole entry, looked up): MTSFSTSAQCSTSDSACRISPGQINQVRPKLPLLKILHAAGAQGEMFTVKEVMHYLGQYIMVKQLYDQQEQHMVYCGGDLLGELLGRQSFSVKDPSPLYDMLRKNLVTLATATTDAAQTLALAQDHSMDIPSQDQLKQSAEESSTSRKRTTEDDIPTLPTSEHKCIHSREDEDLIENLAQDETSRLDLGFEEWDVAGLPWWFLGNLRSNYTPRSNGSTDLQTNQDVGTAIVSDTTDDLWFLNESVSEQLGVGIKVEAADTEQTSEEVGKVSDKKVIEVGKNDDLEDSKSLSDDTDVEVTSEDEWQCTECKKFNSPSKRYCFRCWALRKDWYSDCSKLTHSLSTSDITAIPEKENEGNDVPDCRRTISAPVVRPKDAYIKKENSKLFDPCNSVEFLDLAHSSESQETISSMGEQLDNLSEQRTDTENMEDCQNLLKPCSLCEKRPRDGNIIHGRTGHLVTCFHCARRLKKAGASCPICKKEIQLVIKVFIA
# Sequence of Protein Mdm4 (Homo sapiens) + E3 ubiquitin-protein ligase Mdm2 (Homo sapiens) (Q00987 whole entry, looked up): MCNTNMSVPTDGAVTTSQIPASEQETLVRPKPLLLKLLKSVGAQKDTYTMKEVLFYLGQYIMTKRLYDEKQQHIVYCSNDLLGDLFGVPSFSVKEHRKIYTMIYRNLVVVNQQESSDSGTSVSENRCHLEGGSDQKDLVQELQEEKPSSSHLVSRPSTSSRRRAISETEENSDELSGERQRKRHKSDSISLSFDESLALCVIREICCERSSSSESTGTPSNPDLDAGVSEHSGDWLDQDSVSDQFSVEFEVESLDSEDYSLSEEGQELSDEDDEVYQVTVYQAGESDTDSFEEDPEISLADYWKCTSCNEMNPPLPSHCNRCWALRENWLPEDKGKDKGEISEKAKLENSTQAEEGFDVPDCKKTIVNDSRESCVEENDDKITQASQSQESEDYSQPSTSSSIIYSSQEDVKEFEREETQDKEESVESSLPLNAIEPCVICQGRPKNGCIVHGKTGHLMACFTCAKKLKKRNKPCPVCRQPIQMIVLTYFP
row,SMILES,inhibition
1,Cc1nc(Nc2ccc3c(c2)OCCO3)c2nnn(Cc3ccccc3Cl)c2n1,32.4%
2,COC(=O)c1cc(NC(=O)Cc2ccccc2[N+](=O)[O-])ccc1Cl,-1.62%
3,COc1ccc(C/C(N)=N/OC(=O)c2ccco2)cc1OC,6.65%
4,CCN(CC(=O)Nc1ccc(OC)cc1)C(=O)CSCc1ccc(C)cc1,20.5%
5,CCCCn1c(-c2cccc(C)c2)nc2cc3[nH]c(=O)c(C(C)C)nc3cc21,55.1% (active)
6,COCCNC(=O)CSc1nc2sccc2c(=O)n1-c1ccccc1,6.49%
7,Cc1c(NC(=O)Nc2ccccc2Cl)sc(=S)n1C,-28%
8,O=C(CCCN1C(=O)/C(=C/c2ccccc2)SC1=S)Nc1ccc(O)cc1,94.8% (active)
9,CCOc1ccc(NS(=O)(=O)c2ccc(C(=O)NCC(c3ccccc3OC)N3CCCC3)cc2)cc1 (configuration not stated),38.1%
10,CC(Nc1nc(N2CCCC2)nc2ccccc12)c1ccccc1 (configuration not stated),70.8% (active)
11,CCOc1ccc(-c2nc(N)ncc2-c2ccccc2OC)c(O)c1,11.3%
12,C=CCN1C(=O)C(O)(CC(=O)c2ccccn2)c2ccccc21 (configuration not stated),-5.9%
13,CCOc1ccc2nc(Cl)c(C3CC(c4ccccc4)=NN3C(=O)c3cccs3)cc2c1 (configuration not stated),95% (active)
14,O=C(CCN1C(=O)c2ccccc2C1=O)NNC(=O)c1ccc(Cl)cc1Cl,-2.94%
15,Cc1cccc([C@H]2[C@@H]3C=CC[C@@H](C)[C@@H]3C(=O)N2Cc2ccccc2)c1,16.7%
16,CC(=O)Nc1ccc(S(=O)(=O)Nc2nc3n(n2)C(c2ccccc2)CC(=O)N3)cc1 (configuration not stated),12.5%
17,COCn1c(C(O)c2ccccc2)cc2ccccc21 (configuration not stated),-4.01%
18,O=C(/C=C/c1ccc(Cl)c([N+](=O)[O-])c1)c1cccnc1,84.3% (active)
19,Cc1cccc(C)c1NC(=O)CSc1ccc([N+](=O)[O-])cn1,7.43%
20,COc1cc(N=Cc2c(O)[nH]c3ccccc23)cc(OC)c1OC,80.2% (active)
21,CCOC(=O)N1CCN(CCC(=O)Nc2cc(OC)ccc2OC)CC1,-21.2%
22,COc1ccc(C2c3c(C)nn(-c4ccccc4)c3NC(=O)N2c2ccccc2)cc1 (configuration not stated),9.76%
23,Cc1nc2cc(C(F)(F)F)ccc2n1CCNc1nc(-c2cc(Cl)c(N)c(Cl)c2)cs1,27.1%

row,SMILES,inhibition
1,Cc1ccc(/C=C2\SC(=S)N(CCC(=O)Nc3ccc(O)cc3)C2=O)cc1,20.5%
2,Cc1cc(C)n2nc(C(=O)OC(C)C(=O)c3cc(C)c(C)cc3C)nc2n1 (configuration not stated),1.62%
3,COc1cc(C(=O)OCc2cc(=O)n3ccsc3n2)ccc1OC(C)C,-18.9%
4,CCN(CC)CCN(C(=O)c1ccc(S(=O)(=O)N2CCOCC2)cc1)c1nc2cc3c(cc2s1)OCCO3,4.55%
5,Cc1cc(C(=O)NNC(=O)c2ccccc2O)c(C)o1,30%
6,c1ccc(-c2cnc(CN3CCN(c4ccccc4)CC3)o2)cc1,-0.44%
7,CC(C)n1cnc2c(NCc3ccccc3)cc(OCC3CCN(C)CC3)cc21,22.6%
8,O=C(Nc1cccc(C(F)(F)F)c1)c1ccc(N2CCNCC2)c([N+](=O)[O-])c1,52.8% (active)
9,C=CC1=C(C(=O)O)N2C(=O)[C@@H](NC(=O)/C(=N\OCC(=O)O)c3csc(N)n3)[C@H]2SC1,16%
10,CC(C)(Oc1ccc(Cl)cc1)C(=O)OCC(=O)NCCc1ccc(S(N)(=O)=O)cc1,-3.95%
11,CS(=O)(=O)c1ccc2nc(NC(=O)c3ccc(Cl)nc3)sc2c1,20.5%
12,Cc1oc2c(c1C(=O)N1CCOCC1)C(=O)c1ccccc1C2=O,53.6% (active)
13,CC(=O)c1ccc(S(=O)(=O)N2CCN(c3nc4c(C)c(C)ccc4cc3C#N)CC2)cc1,32.9%
14,COc1ccc(C#Cc2c(-c3ccc(OC)cc3)oc3ccc(-c4ccc5c(c4)OCO5)cc23)cc1,-2.23%
15,C=C1CCC(N(O)c2cc(C)on2)C(=C)CCC2C1CC2(C)C (configuration not stated),-8.29%
16,Cn1nccc1C(=O)NC1CCCc2c1cnn2-c1ccc(F)cc1F (configuration not stated),26.9%
17,CN(C)S(=O)(=O)c1ccc(C(=O)NCCN=C2NS(=O)(=O)c3ccccc32)cc1,7.98%
18,Cc1c(/C=N\NC(=O)c2cc3ccccc3o2)c2ccccc2n1C,50.8% (active)
19,Cc1nnc(NC(=O)c2ccc3nccnc3c2)s1,6.88%
20,O=S(=O)(Nc1nccs1)c1ccc2c(c1)OCCO2,12.5%
21,Cc1ccc(C(=O)Nc2nnc(-c3ccncc3)s2)o1,-5.65%
22,O=C(Nc1nnc(-c2ccccc2)o1)c1cc(-c2cccs2)nc2ccccc12,51% (active)
23,O=C(Nc1ccc2c(c1)OCO2)c1ccc(N2C(=O)c3ccccc3C2=O)cc1,8.21%

row,SMILES,inhibition
1,CC(C)c1cc(C(=O)O)n[nH]1,5.75%
2,O=C(Nc1ccc(N2C(=O)c3cccc4cccc(c34)C2=O)cc1)c1ccc(N2CCCCC2)c([N+](=O)[O-])c1,-6.66%
3,CC(=O)c1ccc(S(=O)(=O)N2CCN(C(=O)/C=C/c3ccc4ccccc4n3)CC2)cc1,79.9% (active)
4,COc1ccc2c(c1)O/C(=C\c1ccccc1O)C2=O,-152%
5,CCN1CCCC1CNC(=O)c1cc2c(=O)n(C)c3ccccc3c2n1C (configuration not stated),18.3%
6,COC(=O)C1=C(N)Oc2cc(C)[nH]c(=O)c2C1c1ccc(Cl)cc1 (configuration not stated),-16.2%
7,O=C(COC(=O)c1ccc(Br)o1)NC12CC3CC(CC(C3)C1)C2,15.9%
8,COc1ccc(C(=O)NC(C)Cn2nc(C)cc2C)cc1OC1CCN(C(C)=O)CC1 (configuration not stated),2.18%
9,Fc1ccccc1-c1cc2cc3c(cc2cn1)OCO3,-231%
10,O=c1ccc2cc(S(=O)(=O)NCCCc3ccccc3)ccc2[nH]1,23.1%
11,COc1ccc(CN2CCN(C(=O)c3cc(C4CC4)nn3-c3ccccc3)CC2)cc1F,12.7%
12,CN(c1ccccc1)S(=O)(=O)c1ccc(C(=O)N2CCN(c3ccccc3Cl)CC2)cc1,28.8%
13,Oc1c(Cl)cc(Cl)c(Cl)c1Cc1c(O)c(Cl)cc(Cl)c1Cl,95% (active)
14,CSc1ncc(Cl)c(C(=O)Nc2cc(C)ccc2C)n1,-15.6%
15,CC1CN(C(=S)Nc2ccccc2F)CC(C)O1 (configuration not stated),28.4%
16,CC1(c2ccccc2)NC(=O)N(CC(=O)Nc2cc(Cl)ccc2N2CCOCC2)C1=O (configuration not stated),6.67%
17,Cc1cc(S(=O)(=O)N2CCOCC2)ccc1OCC(=O)N1CCOCC1,-24.7%
18,O=C(CCSCCc1ccccn1)Nc1nccs1,-7.99%
19,O=C(Nc1nnc(-c2ccc(Cl)cc2)o1)c1ccccc1Br,-13.3%
20,COC(c1ccccc1)c1nnc(CCC(=O)N2CCN(CCOc3ccccc3)CC2)o1 (configuration not stated),-18.9%
21,C=CCOCCN(C)C1=NS(=O)(=O)c2ccccc21,5.66%
22,Cn1c(=O)n(C)c2cc(/C=N/NC(=O)c3cccc(Br)c3)ccc21,19.4%
23,CC1=C(C(=O)OC2CCCCC2)C(c2cccnc2)n2ncnc2N1 (configuration not stated),18.3%

row,SMILES,inhibition
1,O=C(CCCN1C(=O)/C(=C\c2ccccc2)SC1=S)Nc1ccccc1O,79.6% (active)
2,O=C(CCCCCn1c(=S)[nH]c2cc3c(cc2c1=O)OCO3)N1CCN(c2ccc(F)cc2)CC1,53.5% (active)
3,Cc1ccc(N(Cc2cc(=O)[nH]c3ccccc23)C(=O)CCl)cc1,100% (active)
4,CSc1nc2c(c(=O)[nH]1)C(c1cccc(Cl)c1Cl)CC(=O)N2 (configuration not stated),-2.71%
5,Nc1cccc(CCc2nc3ccccc3[nH]2)c1,-30.8%
6,C=CCOc1ccc(/C=C2\SC(=S)N(CCC(=O)O)C2=O)cc1,42%
7,COc1ccc(C(=O)Cc2cnn(-c3ccccc3)c2)c(O)c1,-156%
8,COc1ccc(CCN(C)C(=O)C23CC4CC(CC(Cl)(C4)C2)C3)cc1OC,27.9%
9,Cc1cc(C)c2[nH]c(=O)c(CN(Cc3ccccc3)C(=S)NCCCN(C)C)cc2c1,90.9% (active)
10,COc1ccc(Cl)cc1C(=O)NNC(=O)c1nc2nc(C)cc(C)n2n1,8.57%
11,O=C(Nc1ccc(Cl)cc1)Nc1ccc(C(=O)N2CCOCC2)cc1,9.36%
12,CC(C)Sc1nnc([C@H](Cc2ccccc2)NC(=O)OC(C)(C)C)o1,2.05%
13,CC1(C)Cc2c(sc3nc(SCC(=O)NCc4ccccc4)n(-c4ccccc4)c(=O)c23)CS1,-3.67%
14,COC(=O)C1=CN(C)C=C(C(=O)OC)C1c1ccc(Cl)cc1Cl,67.5% (active)
15,CCOc1cc(/C=N/NC(=O)c2cc(-c3ccccc3)nc3ccccc23)ccc1O,-10.1%
16,CN1CCN(C2Cc3ccc(Cl)cc3Sc3ccc(F)cc32)CC1 (configuration not stated),54.3% (active)
17,O=S(=O)(c1ccccc1)N1CCC(c2ccccc2)CC1,-19.7%
18,CCc1ccc(OCC(O)CN2CCN(CCO)CC2)cc1 (configuration not stated),19.2%
19,Cc1ccc(NC(=O)CCCNC(=O)c2ccc(Cl)cc2)cc1S(=O)(=O)N1CCCCC1,14.3%
20,N#Cc1ccc(C(=O)Nc2nc(-c3cccs3)c(C(=O)C(F)(F)F)s2)cc1,83.2% (active)
21,FC(F)(F)c1nnc2ccc(N3CCN(c4ccccc4)CC3)nn12,26.8%
22,Brc1ccccc1/C=N/Nc1nc2ccccc2o1,36.2%
23,O=C(N[C@@H](Cc1c[nH]c2ccccc12)C(=O)O)OCC1c2ccccc2-c2ccccc21,-20.2%
